Only some compounds are listed: those with a hit (about 19% of all), similar ones and a draw of the others.
TGFb inhibitor = blocks TGF-b signaling; HepG2 CAGA-GFP TGF-b/SMAD3 reporter, GFP fluorescence, 18 h; TGF-beta stimulated, 500 pg/mL final; Potency, µM (series often up to 46.1 µM), most hits filed as inhibitors; 1.2% of 410,000 active; AID 588855; note: nearly all actives have a fitted effect of over 65% in size
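Read-out: total well GFP (ex488/em500-530) summed from mean per-cell fluorescence. Cells: HEPG2 CAGA-GFP, 1% FBS DMEM, 18 h at 37 degrees C with 500 pg/mL final TGF-beta. Unstimulated wells served as the full-inhibition control; stimulated DMSO wells = 0%.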
DT40 TDP1 no CPT = qHTS for Inhibitors of human tyrosyl-DNA phosphodiesterase 1 (TDP1): qHTS in cells in absence of CPT; 15% of 420,000 active; Potency, µM (top dose mostly 46.2 µM), hits mostly inhibitors; DT40 Tdp1-/- hTDP1 cells, no CPT, ATP luminescence, 48 h; note: nearly all actives have a fitted effect of over 55% in size
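Camptothecin absent (DMSO only). Human TDP1-complemented DT40 knockout cells, 400 cells/well, 37 °C for minimum 48 hr; ATP measured via CellTiter-Glo, 30 min dark incubation, luminescence.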
HepG2 viability = counter-screen for TGF-b inhibitors: cytotoxicity in HepG2 cells. HepG2 CAGA-GFP viability, ATP luminescence, 18 h. Potency, µM (top dose mostly 46.1 µM), most hits filed as cytotoxic. 0.76% of 410,000 active
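HepG2 CAGA-GFP cells (1000/well, DMEM with 1% FBS) received compound, then TGF-beta at 500 pg/mL final, and were incubated 18 hours at 37 degrees C. Viability was read by CellTiter-Glo luminescence. Media-only wells were set as complete cell-killing and DMSO as no toxicity.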
TDP1 cell CPT = DT40-hTDP1 cell growth loss with CPT; chicken DT40 Tdp1-/-;hTDP1 cells + 20 nM CPT, ATP luminescence, 48 h; Potency, µM (titrated, usually from 46.2 µM), most hits filed as inhibitors; 12% of 420,000 active; AID 686979; note: nearly all actives have a fitted effect of over 55% in size
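Chicken DT40 Tdp1-/- cells stably complemented with human TDP1 were seeded at 400 cells/well in medium containing 20 nM camptothecin, exposed to pin-transferred compounds, and grown at 37 °C for at least 48 hr. Viability was read as ATP luminescence.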
ASM inhibitor = blocks human secretory acid sphingomyelinase. placental ASM, HMU-PC fluorogenic substrate, 60 min. Potency, µM (top dose mostly 57.5 µM), most hits filed as inhibitors. 0.006% of 340,000 active
Target sequence (P17405 47-631 limits assumed): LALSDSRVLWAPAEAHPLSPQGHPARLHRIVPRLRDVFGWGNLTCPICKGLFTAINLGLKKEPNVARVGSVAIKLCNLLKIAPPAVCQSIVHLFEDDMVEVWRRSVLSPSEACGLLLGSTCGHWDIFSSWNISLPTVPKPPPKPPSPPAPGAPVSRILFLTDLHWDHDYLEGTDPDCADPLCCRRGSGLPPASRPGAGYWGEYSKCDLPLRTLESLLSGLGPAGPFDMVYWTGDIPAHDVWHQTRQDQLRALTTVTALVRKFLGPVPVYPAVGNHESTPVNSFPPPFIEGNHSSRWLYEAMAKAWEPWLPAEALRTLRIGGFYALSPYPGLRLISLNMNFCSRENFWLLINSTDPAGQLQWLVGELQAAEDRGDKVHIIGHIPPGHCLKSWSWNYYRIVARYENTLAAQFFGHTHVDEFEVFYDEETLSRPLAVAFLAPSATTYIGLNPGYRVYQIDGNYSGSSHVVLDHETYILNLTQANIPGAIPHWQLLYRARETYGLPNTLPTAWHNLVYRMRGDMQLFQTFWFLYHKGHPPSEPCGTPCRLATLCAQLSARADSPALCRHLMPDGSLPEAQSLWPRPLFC
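Fluorogenic HMU-PC substrate (9 uM final) is turned over by placental ASM in 60 min at 37 C after a 10 min compound preincubation. Reaction ended by alkaline stop (pH 10), with fluorescence read at 386/447 nm.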
IL1B secr inh = blocks inflammasome-driven IL-1 beta release; activity change, % at 57.5 µM; THP-1 LPS/ATP IL-1B secretion, AlphaLISA, 16 h; hits give low values; AID 743279; 4.7% of 360,000 active; in the data active = activity change below about -50%; inconclusive = mostly about -30% to -49%
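THP-1 cells pretreated 1 hr with compounds (up to 57.5 uM final), then stimulated with LPS (250 ng/mL final) plus ATP (1.25 mM final); secreted IL-1B measured by AlphaLISA after 16 hr, decreased signal indicating inhibition.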
Large screens that a line does not name were inactive. Unless noted, calls come from the whole dose curve; as a rule, active = well fitted curve in the direction sought with a large enough effect; inconclusive = small, poorly fitted or top-dose-only effect, or another doubt; inactive = no such curve, though single readings can be large; an effect the other way counts as inactive or inconclusive.

Cc1cc(-c2nn(-c3ccccc3F)cc2CNCCc2cnccn2)c(C)s1	TDP1 cell CPT inconclusive, IL1B secr inh -62
Cc1ccccc1OCCNC(=O)/C=C/c1ccc([N+](=O)[O-])cc1	DT40 TDP1 no CPT inconclusive, IL1B secr inh -69.5
Cc1ccc(S(=O)(=O)N2CCN(C(=O)N3CCCC3)CC2)cc1	none
Cc1nc(C)c(-c2ccc(SCc3ccc([N+](=O)[O-])cc3)nn2)s1	DT40 TDP1 no CPT inconclusive, TDP1 cell CPT inconclusive, IL1B secr inh inconclusive
CC(=O)N1c2ccc(S(=O)(=O)N3CCC(C(=O)NCc4ccccc4)CC3)cc2CC1C (stereo not drawn)	TDP1 cell CPT inconclusive
COc1ccc2oc(=O)c(C(=O)Nc3ccccc3O)cc2c1	DT40 TDP1 no CPT inconclusive
CC(c1ccco1)N(C(=O)c1cc(Cl)cc(Cl)c1)c1ccccn1 (stereo not drawn)	TGFb inhibitor inconclusive, DT40 TDP1 no CPT 8.2µM, TDP1 cell CPT 9.2µM
CCS(=O)(=O)c1ccccc1C(=O)N(Cc1cccnc1)c1nc2cc(C)c(C)cc2s1	TGFb inhibitor inconclusive, DT40 TDP1 no CPT 23µM, TDP1 cell CPT inconclusive (no result: ASM inhibitor, IL1B secr inh)
CC[C@]12C(=O)N(C)C[C@H]([C@@H]3C(=O)N(C)C(=O)[C@@H]31)N2C(=O)c1ccc(C)cc1	none
CC(=O)N1CCCN(Cc2cn(-c3ccc(C)cc3)nc2-c2ccc(F)cc2)CC1	TGFb inhibitor inconclusive, DT40 TDP1 no CPT 18µM, TDP1 cell CPT inconclusive, IL1B secr inh -78
Cc1c(C(=O)Nc2ccc(F)c(F)c2)oc2ccc(S(=O)(=O)N3CCC4(CC3)OCCO4)cc12	DT40 TDP1 no CPT 11.6µM, TDP1 cell CPT 13µM (no result: ASM inhibitor, IL1B secr inh)
Cc1cc(NC(=O)C2CCCN(S(=O)(=O)c3cccc4nsnc34)C2)ccc1Br (stereo not drawn)	DT40 TDP1 no CPT inconclusive, TDP1 cell CPT 10µM (no result: ASM inhibitor, IL1B secr inh)
Cc1cccc(-c2nc(CCNC(=O)c3ccccc3Br)cs2)c1	TGFb inhibitor inconclusive, DT40 TDP1 no CPT 21µM, TDP1 cell CPT 18µM (no result: ASM inhibitor, IL1B secr inh)
Cc1sc(NC(=O)CN2CCOCC2)nc1-c1ccc2c(c1)CCN2S(=O)(=O)c1ccccc1	TGFb inhibitor inconclusive, DT40 TDP1 no CPT 9.2µM, TDP1 cell CPT 20.6µM, ASM inhibitor inconclusive
Cc1ccc(-c2cn3nc(-c4ccccc4)c(-c4ccccc4)nc3n2)cc1	DT40 TDP1 no CPT inconclusive, TDP1 cell CPT inconclusive, IL1B secr inh -74
COc1ccccc1-c1nn(CCC(=O)Nc2ccc(C)cc2)c2nc(C)cc(C)c12	DT40 TDP1 no CPT 13µM, TDP1 cell CPT inconclusive (no result: ASM inhibitor, IL1B secr inh)
CC(CC(=O)N1CCN(c2ccccc2)CC1)S(=O)(=O)c1ccc2c(c1)NC(=O)CO2 (stereo not drawn)	DT40 TDP1 no CPT inconclusive, TDP1 cell CPT 20.6µM
CN(CC(=O)NCCN1CCN(c2ccccc2)CC1)S(=O)(=O)c1ccc2c(c1)CCC(=O)N2	DT40 TDP1 no CPT inconclusive, TDP1 cell CPT inconclusive
Cc1ccccc1Cn1c(=N)n(CC(O)c2ccco2)c2ccccc21 (stereo not drawn)	DT40 TDP1 no CPT 15µM, TDP1 cell CPT 18µM, IL1B secr inh -77
O=C(CCC1CCCN(C(=O)c2ccsc2)C1)NCc1ccc(F)c(F)c1 (stereo not drawn)	DT40 TDP1 no CPT inconclusive, TDP1 cell CPT inconclusive
CCN(N=O)c1ccc(C=C2C=Cc3ccccc32)cc1	IL1B secr inh -66
Cc1ccccc1Cn1c(C(C)O)nc2ccccc21 (stereo not drawn)	DT40 TDP1 no CPT inconclusive, TDP1 cell CPT inconclusive
O=C(Nc1cccc(F)c1F)C1CCN(c2ncccn2)CC1	none (no result: ASM inhibitor, IL1B secr inh)
CC(=O)Nc1ccccc1-c1nc(CNC(=O)c2cc(C)ccc2C)c(C)o1	none (no result: TGFb inhibitor, HepG2 viability, ASM inhibitor, IL1B secr inh)
Cc1c(C(=O)NC(=S)Nc2ccc3c4c(cccc24)CC3)cccc1[N+](=O)[O-]	DT40 TDP1 no CPT inconclusive, TDP1 cell CPT inconclusive
O=C(CCl)NCCCN(C(=O)C(Cl)Cl)c1ccc([N+](=O)[O-])cc1	TGFb inhibitor inconclusive, DT40 TDP1 no CPT 13µM, HepG2 viability 12.6µM, TDP1 cell CPT 9.2µM
COc1cc2c(cc1OC)CN(C(=O)c1ccc([N+](=O)[O-])o1)CC2	TGFb inhibitor 13µM, DT40 TDP1 no CPT inconclusive, TDP1 cell CPT inconclusive, IL1B secr inh inconclusive
COc1ccc(C)cc1NC(=O)N1CCC(CN2CCOCC2)CC1	none (no result: ASM inhibitor, IL1B secr inh)
COc1ccc(C2C3C=CCC(C)C3C(=O)N2Cc2ccccc2)cc1Cl (stereo not drawn)	TGFb inhibitor inconclusive (no result: DT40 TDP1 no CPT, TDP1 cell CPT, ASM inhibitor, IL1B secr inh)
Cc1ccc(CNc2ccc3nnc(-c4ccccc4)n3n2)cc1	DT40 TDP1 no CPT 2.31µM, TDP1 cell CPT 3.66µM
